# Results filed as inconclusive are left out. A number with no mark means an inactive call. Calls follow the shape of the dose curve; as a rule, active = well fitted cell-killing curve with a large enough effect; inconclusive = small, poorly fitted or top-dose-only effect, or effect the other way; inactive = flat fitted curve, though single readings scatter.
# Test system: JEG-3
# Test: Primary qHTS to identify gynecologic anti-cancer compounds using libraries of approved drugs and bioactive compounds (AID 1345084); also: nearly all actives have a fitted effect of over 55% in size
# Conditions: Gynecologic cancer cell panel viability, ATPlite luminescence, 48 h; series mostly up to 57.5 µM; activity change, negative = cytotoxicity: at the top concentration
# Method in brief: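 Cells, 1,000 per well, plated 16 h, then exposed 48 h at 37 C to compounds. Viability by ATPlite luminescence after 15 min at room temperature.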
# % is scaled to controls: 0 for no effect and ±100 for the full control effect.
row,SMILES,"activity change, negative = cytotoxicity"
1,COc1ccc(-c2nc(-c3ccc(-c4cccc(Cl)c4)o3)[nH]c2-c2ccc(OC)cc2)cc1,-10.3%
2,CC(=O)c1c(O)cc(O[C@@H]2O[C@H](CO)[C@@H](O)[C@H](O)[C@H]2O)cc1O,-3.72% [at 38.5 µM]
3,C=C1C(O)C(O)C2(CC3C(C)=CCC4C(C)(CO)CCCC34C)OC2C1O (configuration not stated),5.82% [at 38.5 µM]
4,O=C1NC(Cc2c[nH]c3ccccc23)C(=O)NC1Cc1c[nH]c2ccccc12 (configuration not stated),-16.4% [at 38.5 µM]
5,CC1CCC2(C=O)C(CO)=CCCC2C1(C)CC(=O)O (configuration not stated),-3.36%
6,COc1cc(C)c(C(=O)O[C@H]2[C@@H](OC(C)=O)[C@H](n3ccc(=O)[nH]c3=O)O[C@@H]2CO)c(OC)c1,9.57% [at 25.3 µM]
7,COC(=O)C1=CO[C@@H](O[C@@H]2O[C@H](CO)[C@@H](O)[C@H](O)[C@H]2O)[C@@H]2[C@@](C)(O)[C@@H](OC(=O)/C=C/c3ccc(O)cc3)C[C@]12O,16.2% [at 25.3 µM]
8,C[C@@H]([C@@H](O)c1ccc(O)cc1)N1CCC(O)(c2ccccc2)CC1,5.35%
9,N#C[C@@H]1C[C@H](F)CN1C(=O)CNC1[C@H]2CN(C(=O)c3ccc(F)cc3)C[C@@H]12 (some centres not stated),2.21%
10,C=C1CCC2C(C)(C(=O)OC)CCCC2(C)C1CCC(C)CC(=O)O (configuration not stated),5.94% [at 38.5 µM]
11,C[C@@H]1C(=O)O[C@H]2C[C@]34[C@H]5C[C@@H](C(C)(C)C)[C@]36[C@@H](OC(=O)[C@H]6O)O[C@]4(C(=O)O5)[C@]21O,1.82% [at 25.3 µM]
12,COC(=O)C1=COC(O[C@@H]2O[C@H](CO)[C@@H](O)[C@H](O)[C@H]2O)[C@H]2[C@@H]1[C@H](OC(=O)CCc1ccc(O)cc1)C[C@]2(C)O (some centres not stated),13.5% [at 25.3 µM]
